Reference: PubChem BioAssay (NCI)
This is part of a sample that, as a whole, favours compounds with a hit. Of some 83,000 tested, about 20% had one in any assay.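 In brief: 96-well plates, 48 h treatment, single concentration, percent growth endpoint.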 Activity calls are given as the source filed them. The calls were made as follows: active = growth percent below 10; inactive = the rest.

Each compound was assayed on RXF 393 renal (assay: NCI-60 one-dose screen, 48 h (100 = growth as untreated, 0 = no growth, -100 = all killed)). Conditions: 10 µM unless noted.
For `COc1ccc(/C=C/C(=O)/C=C(/C=C/c2ccc(OC)c(OC)c2)OB(F)F)cc1OC`, the growth was -10.8% (active). For `COc1cc(/C=C/C(=O)/C=C/c2cc3ccc(Cl)cc3[nH]c2=O)ccc1O`, the growth was 70.9% (inactive). In the case of `CCCCn1c(=O)c(/C=C/C(=O)/C=C/c2cc3ccccc3n(CCCC)c2=O)cc2ccccc21`, the growth is reported as -89.9% (active). With `COc1ccc(-c2nc(C#N)c(NCC(c3ccco3)N3CCCC3)o2)cc1` (stereo not drawn) the growth was 14.8% (inactive). With `N#C/C(=C/c1ccc(O)c([N+](=O)[O-])c1)c1nc(-c2ccc([N+](=O)[O-])cc2)cs1` the growth was 77.7% (inactive). With `C=C1C(=O)O[C@H]2[C@H]1CC/C(COC(=O)CCCCC(=O)OC/C1=C/CC[C@@]3(C)O[C@H]3[C@H]3OC(=O)C(=C)[C@@H]3CC1)=C\CC[C@@]1(C)O[C@@H]21` the growth was -44.1% (active). For `CCOC(=O)c1c(C(F)(F)F)n([O-])c2ccc(Cl)cc2[n+]1=O`, the growth was -60.6% (active). `COc1ccc(-c2nc(C#N)c(NCC(c3ccc(Cl)cc3)N3CCCCC3)o2)cc1` (stereo not drawn) was tested, and the growth was 71.8% (inactive). For `O=CN1N=C(c2ccc(Cl)cc2)CC1c1cccc(Nc2ccnc3cc(C(F)(F)F)ccc23)c1` (stereo not drawn), the growth was 71.4% (inactive). For `O=C(CCCCCCCCC(=O)Nc1cccc(C2=NCCN2)c1)Nc1cccc(C2=NCCN2)c1`, the growth was 108% (inactive). In the case of `CCOC(=O)C1CCN(S(=O)(=O)/N=C2/NC(=O)NC2=C(Cl)Cl)CC1`, the growth is reported as 83.8% (inactive). With `S=c1ssnc1-c1cc2ccccc2o1` the growth was 85.6% (inactive). With `NS(=O)(=O)c1ccc(C2C3=C(CCCC3=O)OC3=C2C(=O)c2ccccc2C3=O)cc1` (stereo not drawn) the growth was -90% (active). `C=C1C(=O)O[C@H]2[C@H]1CCC(/C=N/c1ncc(Br)cc1N)=C\CC[C@@]1(C)O[C@@H]21` was tested, and the growth was -79.3% (active). `C#Cc1ccccc1NC(=O)c1sc2nc3c(cc2c1N)CCCCC3` was tested, and the growth was 113% (inactive). With `NS(=O)(=O)c1ccc(-n2nc(-c3ccccc3)ccc2=O)cc1` the growth was 125% (inactive). For `COc1ccc(-c2nnc(N3CCN(C(=O)CN4CCN(c5ccc(OC)cc5)CC4)CC3)nc2-c2ccc(OC)cc2)cc1`, the growth was -34.8% (active). For `N#Cc1ccc(Oc2ccc3ccc(=O)oc3c2)cc1`, the growth was 81.8% (inactive). For `CC1CCCN(CCCCCOc2ccc3oc4ccccc4c(=O)c3c2)C1` (stereo not drawn), the growth was 60.8% (inactive). `CS(=O)(=O)O[C@@H]1C(=O)N(c2cc3c4ccccc4ccc3c3ccccc23)[C@H]1c1ccc(F)cn1` was tested, and the growth was 18.6% (inactive). With `C=C1C(=O)O[C@H]2[C@H]1CC/C(C=Nc1c(N)cc(F)cc1Br)=C\CC[C@@]1(C)O[C@@H]21` the growth was 66.3% (inactive). For `Cc1ccc(SC2c3ccc(C)cc3Oc3nc(N)c(C#N)c(N)c32)cc1` (stereo not drawn), the growth was 53.9% (inactive). `O=C(Nc1nccs1)c1noc2ccccc12` was tested, and the growth was 110% (inactive). With `C=C(C)[C@@H]1CC[C@]2(C(=O)OCCCC[P+](c3ccccc3)(c3ccccc3)c3ccccc3)CC[C@]3(C)[C@H](CC[C@@H]4[C@@]5(C)CC[C@H](OC(=O)C(Cl)Cl)C(C)(C)[C@@H]5CC[C@]43C)[C@@H]12` the growth was -80.8% (active). In the case of `Cc1cc2ccccc2c[n+]1CC(=O)c1ccc(-c2ccccc2)cc1`, the growth is reported as 62.5% (inactive). In the case of `O=C1Nc2ccc(Cl)cc2/C1=N/c1nc(-c2ccc(F)cc2)cs1`, the growth is reported as 37% (inactive). `COc1cc(/C=N/Nc2nc(-c3ccc(F)cc3)c(C#N)c(N3CCOCC3)n2)ccc1O` was tested, and the growth was -0.23% (active). For `C=C(C)[C@@H]1CC[C@]2(C(=O)N=C=S)CC[C@]3(C)[C@H](CC[C@@H]4[C@@]5(C)CCC(=O)C(C)(C)[C@@H]5CC[C@]43C)[C@@H]12`, the growth was 50.6% (inactive). With `CC1(C)[C@@H](O)CC[C@]2(C)[C@H]3CC[C@@H]4[C@H]5[C@H](c6cn(-c7ccccc7)nn6)CC[C@]5(CO)CC[C@@]4(C)[C@]3(C)CC[C@@H]12` the growth was 65.3% (inactive). For `COc1cc(/C=C/C(=O)c2ccc(NC(=O)CSc3nnc(-c4cc(OC)c(OC)c(OC)c4)n3-c3ccccc3)cc2)cc(OC)c1OC`, the growth was -55.4% (active). In the case of `O=c1c2ccccc2n(CC(O)CN2CCCC2)c2c(Br)cccc12` (stereo not drawn), the growth is reported as 98.9% (inactive). In the case of `COc1cc(-c2cn(-c3ccc(Cl)c(Cl)c3)c(=O)[nH]2)cc(OC)c1OC`, the growth is reported as 86.4% (inactive). With `COC(=O)c1ccc2c(c1)n(Cc1ccc3ccccc3c1)c[n+]2Cc1ccc2ccccc2c1` the growth was 69.3% (inactive).
